Experimental data: PubChem BioAssay (NCATS)
Results filed as inconclusive are left out. Activity calls are given as the source filed them. Calls follow the shape of the dose curve; as a rule, active = well fitted curve in the direction sought with a large enough effect; inconclusive = small, poorly fitted or top-dose-only effect, or another doubt; inactive = no such curve, though single readings can be large; an effect the other way counts as inactive or inconclusive.

Assays:
[1] = target: Rap guanine nucleotide exchange factor 3 (Homo sapiens) (UniProt O95398); experiment: Confirmatory qHTS for antagonist of cAMP-regulated guanine nucleotide exchange factor 3 (EPAC1) (AID 1645880); conditions: EPAC1 Rap1B-BODIPY-GDP exchange, fluorescence; activity, negative = inhibition: at 115 µM (top of the series);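 also: plate controls were DMSO only for no effect and full effect of the ATA control for full effect; nearly all actives have a fitted effect of over 55% in size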
Outline: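 Nucleotide exchange uses 100 nM EPAC1, 250 nM RAP1B-BODIPY-GDP and 50 uM GDP, with compounds in a concentration-titration series. After 5 min at room temperature, fluorescence (480 nm ex/540 nm em) is read every 5 min for 30 min. Data are normalized to control ATA and DMSO.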

[2] = target: Rap guanine nucleotide exchange factor 3 (Homo sapiens) (UniProt O95398); experiment: Confirmatory qHTS for agonist of cAMP-regulated guanine nucleotide exchange factor 3 (EPAC1) (AID 1645881);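 also: EPAC1 catalysed release of BODIPY-GDP from Rap1B seen as fluorescence loss; 100% = effect of cAMP agonist control; nearly all actives have a fitted effect of over 75% in size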
[3] = target: Rap guanine nucleotide exchange factor 4 (Homo sapiens) (UniProt Q8WZA2); experiment: Confirmatory qHTS for agonist of cAMP-regulated guanine nucleotide exchange factor 4 (EPAC2) (AID 1645884);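 also: nucleotide exchange releases bodipy-GDP from Rap1 and this lowers its fluorescence; % is scaled to controls: 0 for no effect and ±100 for the full control effect; nearly all actives have a fitted effect of over 65% in size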
[4] = target: Rap guanine nucleotide exchange factor 4 (Homo sapiens) (UniProt Q8WZA2); experiment: Confirmatory qHTS for antagonist of cAMP-regulated guanine nucleotide exchange factor 4 (EPAC2) (AID 1645885); also: % is scaled to controls: 0 for no effect and ±100 for the full control effect; nearly all actives have a fitted effect of over 25% in size
[5] = target: Rap guanine nucleotide exchange factor 3 (Homo sapiens) (UniProt O95398); experiment: Counterscreen qHTS for antagonist of cAMP-regulated guanine nucleotide exchange factor 3 (EPAC1) (AID 1645888);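 also: fluorescence loss as bound BODIPY-GDP is released from Rap1B; % of control where 0% means no effect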
Outline: (§1)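 Rap1B-BODIPY-GDP 250 nM + GDP 50 uM; cpds 7-pt, final 9.74 nM–152 uM (activator mode) or from 7.32 nM upwards (inhibitor mode); RT; FI 480/540 nm at 5 and 30 min, then ± cAMP, reread.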

[6] = target: Rap guanine nucleotide exchange factor 3 (Homo sapiens) (UniProt O95398); experiment: Counterscreen qHTS for agonist of cAMP-regulated guanine nucleotide exchange factor 3 (EPAC1) (AID 1645889); also: % of control where 0% means no effect; nearly all actives have a fitted effect of over 40% in size
Outline: as §1

Rap guanine nucleotide exchange factor 3 (Homo sapiens), sequence (O95398 whole entry, looked up): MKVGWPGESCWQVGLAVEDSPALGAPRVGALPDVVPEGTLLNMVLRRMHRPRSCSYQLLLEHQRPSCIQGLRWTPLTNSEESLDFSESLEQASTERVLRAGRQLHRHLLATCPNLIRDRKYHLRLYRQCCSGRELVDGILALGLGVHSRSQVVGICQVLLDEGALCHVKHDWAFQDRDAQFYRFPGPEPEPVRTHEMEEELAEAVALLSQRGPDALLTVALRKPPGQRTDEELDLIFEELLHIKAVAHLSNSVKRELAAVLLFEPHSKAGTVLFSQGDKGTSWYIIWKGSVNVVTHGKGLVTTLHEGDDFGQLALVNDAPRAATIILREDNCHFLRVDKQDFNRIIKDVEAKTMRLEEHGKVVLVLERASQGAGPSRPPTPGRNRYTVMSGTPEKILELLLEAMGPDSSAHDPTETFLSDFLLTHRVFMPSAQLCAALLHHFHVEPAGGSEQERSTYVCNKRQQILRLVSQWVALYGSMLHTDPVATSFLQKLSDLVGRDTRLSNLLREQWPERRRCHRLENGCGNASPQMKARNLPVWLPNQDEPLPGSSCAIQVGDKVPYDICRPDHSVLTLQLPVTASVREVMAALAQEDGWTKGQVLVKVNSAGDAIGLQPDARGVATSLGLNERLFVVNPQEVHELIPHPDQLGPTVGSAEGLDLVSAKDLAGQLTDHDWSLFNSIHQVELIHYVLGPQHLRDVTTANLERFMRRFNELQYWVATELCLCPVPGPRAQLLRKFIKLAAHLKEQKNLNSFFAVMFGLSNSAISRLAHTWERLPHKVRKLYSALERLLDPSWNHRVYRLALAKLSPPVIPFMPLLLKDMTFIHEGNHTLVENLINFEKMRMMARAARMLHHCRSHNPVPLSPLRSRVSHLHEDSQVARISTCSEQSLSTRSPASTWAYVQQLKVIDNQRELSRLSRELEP
Rap guanine nucleotide exchange factor 4 (Homo sapiens), sequence (Q8WZA2 whole entry, looked up): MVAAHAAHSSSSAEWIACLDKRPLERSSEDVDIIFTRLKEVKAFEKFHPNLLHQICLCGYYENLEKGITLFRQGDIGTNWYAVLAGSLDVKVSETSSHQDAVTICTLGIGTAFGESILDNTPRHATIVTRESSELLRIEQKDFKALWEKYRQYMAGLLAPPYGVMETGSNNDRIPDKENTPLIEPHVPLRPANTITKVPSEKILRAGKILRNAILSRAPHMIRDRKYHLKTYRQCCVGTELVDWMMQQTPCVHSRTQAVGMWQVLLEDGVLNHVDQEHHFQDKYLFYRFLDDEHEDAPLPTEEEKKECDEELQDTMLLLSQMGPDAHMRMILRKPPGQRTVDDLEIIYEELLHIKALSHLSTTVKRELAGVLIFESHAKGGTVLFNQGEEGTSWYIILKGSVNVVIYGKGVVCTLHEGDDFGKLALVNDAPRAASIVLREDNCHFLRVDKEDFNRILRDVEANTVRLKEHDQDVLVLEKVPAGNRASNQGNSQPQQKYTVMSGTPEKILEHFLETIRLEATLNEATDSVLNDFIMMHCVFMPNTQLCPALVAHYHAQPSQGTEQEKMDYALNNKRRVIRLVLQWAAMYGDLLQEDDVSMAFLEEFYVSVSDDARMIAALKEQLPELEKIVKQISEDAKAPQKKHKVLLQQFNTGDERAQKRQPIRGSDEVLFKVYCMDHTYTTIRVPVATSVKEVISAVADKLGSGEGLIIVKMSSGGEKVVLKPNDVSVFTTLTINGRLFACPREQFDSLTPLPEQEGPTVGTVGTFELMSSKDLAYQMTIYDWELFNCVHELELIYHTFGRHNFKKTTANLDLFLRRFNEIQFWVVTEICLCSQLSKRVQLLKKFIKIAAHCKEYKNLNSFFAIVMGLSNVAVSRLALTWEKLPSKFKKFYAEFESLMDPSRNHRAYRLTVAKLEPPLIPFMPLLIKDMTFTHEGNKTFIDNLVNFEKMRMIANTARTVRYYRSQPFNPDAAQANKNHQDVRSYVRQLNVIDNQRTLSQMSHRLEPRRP

COC(=O)/C(N=Nc1cccc(C(F)(F)F)c1)=C(\C)O
inactive: Potency [1] | Potency [2] | activation [3] 10.2% [at 17.1 µM, percent relative to cAMP agonist control] | Potency [4] | activity change, negative = inhibition [5] -9.14% [at 30.8 µM] | activation [6] 22.5% [at 30.8 µM]

O=C(C1CCN(S(=O)(=O)N2CCOCC2)CC1)N1CCN(c2ccccc2)CC1
inactive: Potency [1] | Potency [2] | Potency [3] | Potency [4] | Potency [5] | Potency [6]

Cc1cccc(NC(=O)C2CCCN(S(=O)(=O)c3ccc4c(c3)oc(=O)n4C)C2)c1 (stereo not given)
inactive: Potency [1] | Potency [2] | activation [3] 3.99% [at 17.1 µM, percent relative to cAMP agonist control] | Potency [4] | activity change, negative = inhibition [5] -11.5% [at 30.8 µM] | activation [6] 7.38% [at 30.8 µM]

CCOC(=O)c1c(-c2ccc(OC)cc2)csc1/N=C/C1=C(O)CCCC1=O
inactive: Potency [1] | Potency [2] | activation [3] 4.43% [at 17.1 µM, percent relative to cAMP agonist control] | Potency [4] | activity change, negative = inhibition [5] -7.43% [at 30.8 µM] | activation [6] 11.3% [at 30.8 µM]

Cc1cccc(C)c1Nc1nn2c(=O)c3cc4c(cc3nc2s1)OCO4
inactive: Potency [1] | Potency [2] | Potency [3] | Potency [4] | Potency [5] | Potency [6]
